Hit rate of the full screen: of about 300,000 compounds, about 3,200 (1.1%) were called active.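 The calls were made as follows: active = inhibition above the campaign mean inhibition plus 3 SD (cut at about 35% in these data); inactive = the rest.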 Many of the other results were omitted from the sample, so actives are more common in it than they were.

Sequence of Glutathione S-transferase omega-1 (Homo sapiens) (P78417 whole entry, looked up): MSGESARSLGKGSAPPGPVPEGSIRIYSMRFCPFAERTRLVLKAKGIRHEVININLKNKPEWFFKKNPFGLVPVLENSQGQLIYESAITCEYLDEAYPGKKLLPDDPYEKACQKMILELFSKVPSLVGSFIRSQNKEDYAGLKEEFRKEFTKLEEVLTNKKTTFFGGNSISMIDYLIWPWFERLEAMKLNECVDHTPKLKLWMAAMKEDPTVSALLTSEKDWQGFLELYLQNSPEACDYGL

This assay concerns the target Glutathione S-transferase omega-1 (Homo sapiens) (UniProt P78417). As to the kind of experiment: human GSTO1 enzyme inhibition – biochemical, fluorescence polarization, counter-screen for RBBP9 inhibitor project, primary screen (AID 1974).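 Also: 0% = GSTO1-1 with DMSO and 100% = wells lacking GSTO1-1 enzyme.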 The note with it: recombinant GSTO1, activity-based probe fluorescence polarization; at 5.96 µM; hits give high values. (In general: In fluorescence polarisation assays a small probe gives low polarisation when free and higher when bound to something large.)
`O=C(CSc1nc(=O)n2ccccc2n1)Nc1ccc2c(c1)OCCO2`: the inhibition is 3.74% (inactive).

For `CCOc1ccc(/C=C/C(=O)N(CC)CC(=O)NCc2cccs2)cc1OC`, the inhibition was 19.7% (inactive).

In the case of `O=C(CSc1cccc2cccnc12)N/N=C/c1cccnc1`, the inhibition is 36.6% (active).

As to `Cc1ccc2nc(-c3ccncc3)cc(C(=O)Nc3ccncc3)c2c1`, the inhibition is 0.09% (inactive).

For the compound `O=C(CN1C(=O)c2ccccc2C1=O)NCc1ccc(C(=O)O)cc1`, the inhibition was 3.69% (inactive).

Consider `Cc1cc(=O)[nH]c(SCc2ccc(Cl)cc2)n1`, for which the inhibition was -4.37% (inactive).

Take `Cc1cc(Cl)c(S(=O)(=O)Nc2ccc3c(c2)OCCO3)cc1OCC(N)=O`: the inhibition is 35.7% (active).

For the compound `CCC(C)(C)NC(=O)C1c2ccccc2Oc2ccccc21`, the inhibition is 3.61% (inactive).

Turning to `O=C(COC(=O)CNS(=O)(=O)c1ccc(F)c(F)c1F)NC1CCCC1`, the inhibition was 14.3% (inactive).

As to `COc1ccc(CC2c3cc(OC)c(OC)cc3CC[N+]2(C)CCC(=O)OCCCCCOC(=O)CC[N+]2(C)CCc3cc(OC)c(OC)cc3C2Cc2ccc(OC)c(OC)c2)cc1OC` (configuration not stated), the inhibition is 11.1% (inactive).

Consider `CCN(CC(=O)Nc1ccccc1C(F)(F)F)C(=O)CSCc1c(C)noc1C`, for which the inhibition is -6.06% (inactive).

As for `COc1ccc(C)cc1Nc1nc(-c2c(C)[nH]c3ccccc23)cs1`, the inhibition was 0.17% (inactive).

In the case of `CCc1nnc(NC(=O)CCC(=O)O)s1`, the inhibition is 3.28% (inactive).

As to `O=C(NCCSc1ncc(-c2ccccc2)[nH]1)c1ccco1`, the inhibition was 5.65% (inactive).

Consider `COc1ccc(S(=O)(=O)N2CCOCC2)cc1NC(=O)CSc1ncnc2ccccc12`, for which the inhibition was 38.4% (active).

For `COc1cccc(NC(C)=[N+](C)CCNS(=O)(=O)c2ccc(Cl)cc2)c1`, the inhibition was 8.66% (inactive).

Regarding `N#CC1(NC(=O)COC(=O)CSc2ccc(F)cc2)CCCCC1`, the inhibition is 6.75% (inactive).

Consider `CCOC(=O)c1c(NC(=O)c2ccc(S(=O)(=O)N(C)CC3CCCO3)cc2)sc2c1CC(C)(C)NC2(C)C` (configuration not stated), for which the inhibition is 55.4% (active).

With `O=c1cc(O)nc(SCc2ccccc2Cl)[nH]1`, the inhibition is -11.3% (inactive).

For the compound `CCOC(=O)c1cnc(-c2ccccc2)nc1Oc1ccc(C)cc1`, the inhibition is 2.24% (inactive).

As to `CC(C)Oc1ccc(C(CC(=O)N2CCOCC2)C(C)C)cc1` (configuration not stated), the inhibition is 10.3% (inactive).

`COc1ccc(-c2csc(Nc3ccc(O)cc3)n2)cc1`: the inhibition was 44.8% (active).

On to `CCN1C(=O)[C@@H]2[C@@H](c3ccc(-c4ccccc4)cc3)N3CCCC[C@@]3(C(=O)OC)[C@@H]2C1=O`, for which the inhibition is -2.94% (inactive).

As for `CCCCCCSc1ccc([C@@H]2[C@@H]3C(=O)N(CC)C(=O)[C@@H]3[C@]3(C(=O)OC)CCCCN23)cc1OC`, the inhibition is -5.28% (inactive).

On to `O=C(Cc1c(Cl)cccc1Cl)NC1CC1`, for which the inhibition was 3.33% (inactive).

`CCCC(=O)Nc1ccc2c(c1)nc(CCNC(=O)c1ccco1)n2C`: the inhibition is 5.94% (inactive).

As for `O=C(Nc1ccccc1)O/N=C1\CCCCC1c1ccc([N+](=O)[O-])cc1[N+](=O)[O-]` (configuration not stated), the inhibition was -4.23% (inactive).

The term inhibition denotes the relative decrease from the control value, in per cent.

The values above are taken from PubChem BioAssay AID1974 (The Scripps Research Institute Molecular Screening Center, 2009).
